Results on 14 compounds are retold here after ChEMBL document CHEMBL1961873, “Compounds: GSK PKIS; Assays: Nanosyn kinase panel” (2012).

Experiment [1] has as its target Tyrosine-protein kinase Fyn (Homo sapiens) (UniProt P06241). Particulars: at 1 µM.
For experiment [2], the target named is Tyrosine-protein kinase HCK (Homo sapiens) (UniProt P08631). Particulars: at 0.1 µM.
Experiment [3] shares this target. The note with it: at 1 µM.
The target in experiment [4] is Insulin-like growth factor 1 receptor (Homo sapiens) (UniProt P08069). The note with it: at 0.1 µM.
Insulin-like growth factor 1 receptor (Homo sapiens), sequence (P08069 31-736 limits assumed): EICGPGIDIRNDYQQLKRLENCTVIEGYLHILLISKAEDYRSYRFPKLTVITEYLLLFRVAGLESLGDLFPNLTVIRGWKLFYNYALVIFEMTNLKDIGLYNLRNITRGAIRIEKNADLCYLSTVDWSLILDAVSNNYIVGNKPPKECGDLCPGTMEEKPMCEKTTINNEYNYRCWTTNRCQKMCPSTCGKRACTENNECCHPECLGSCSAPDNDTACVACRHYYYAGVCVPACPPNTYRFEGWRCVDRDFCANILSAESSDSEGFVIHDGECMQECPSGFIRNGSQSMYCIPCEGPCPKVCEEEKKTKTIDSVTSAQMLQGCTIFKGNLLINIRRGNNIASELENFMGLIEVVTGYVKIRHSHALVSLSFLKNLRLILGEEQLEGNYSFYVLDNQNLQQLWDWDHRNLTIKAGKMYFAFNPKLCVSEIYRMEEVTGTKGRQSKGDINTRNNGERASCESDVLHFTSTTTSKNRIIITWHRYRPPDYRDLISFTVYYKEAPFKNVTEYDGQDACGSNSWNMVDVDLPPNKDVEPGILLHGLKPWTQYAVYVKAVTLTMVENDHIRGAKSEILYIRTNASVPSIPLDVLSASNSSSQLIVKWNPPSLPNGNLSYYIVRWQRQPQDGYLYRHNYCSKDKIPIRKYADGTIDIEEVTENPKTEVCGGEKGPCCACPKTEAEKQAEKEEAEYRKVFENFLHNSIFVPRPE
Insulin-like growth factor 1 receptor (Homo sapiens), sequence (P08069 741-1367 limits assumed): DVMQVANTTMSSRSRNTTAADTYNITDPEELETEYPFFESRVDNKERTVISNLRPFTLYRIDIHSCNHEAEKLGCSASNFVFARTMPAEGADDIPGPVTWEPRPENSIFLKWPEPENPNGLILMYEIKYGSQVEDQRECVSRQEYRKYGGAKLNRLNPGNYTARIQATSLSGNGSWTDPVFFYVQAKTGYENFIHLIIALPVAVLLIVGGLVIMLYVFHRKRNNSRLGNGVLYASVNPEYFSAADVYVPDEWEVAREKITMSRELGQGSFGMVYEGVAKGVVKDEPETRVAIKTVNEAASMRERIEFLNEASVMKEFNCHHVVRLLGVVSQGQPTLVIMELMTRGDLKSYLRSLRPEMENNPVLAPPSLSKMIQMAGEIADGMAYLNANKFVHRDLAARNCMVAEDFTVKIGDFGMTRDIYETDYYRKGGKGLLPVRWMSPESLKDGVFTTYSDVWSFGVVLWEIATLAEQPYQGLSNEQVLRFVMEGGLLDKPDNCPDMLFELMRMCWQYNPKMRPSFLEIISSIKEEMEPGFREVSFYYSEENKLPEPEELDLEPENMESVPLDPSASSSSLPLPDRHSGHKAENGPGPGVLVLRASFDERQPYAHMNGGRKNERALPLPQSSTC
The target is the same in experiment [5]. The note with it: at 1 µM.
Experiment [6] has as its target Insulin receptor (Homo sapiens) (UniProt P06213). Particulars: at 0.1 µM.
The target is the same in experiment [7]. Particulars: at 1 µM.
Experiment [8] has as its target Insulin receptor-related protein (Homo sapiens) (UniProt P14616). Particulars: at 0.1 µM.
For experiment [9] the target is unchanged. The note with it: at 1 µM.
The target in experiment [10] is T1, Tyrosine-protein kinase ITK/TSK (Homo sapiens) (UniProt Q08881).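 Further: mean percent inhibition of ITK from the GSK PKIS screen.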
T1 sequence (whole entry): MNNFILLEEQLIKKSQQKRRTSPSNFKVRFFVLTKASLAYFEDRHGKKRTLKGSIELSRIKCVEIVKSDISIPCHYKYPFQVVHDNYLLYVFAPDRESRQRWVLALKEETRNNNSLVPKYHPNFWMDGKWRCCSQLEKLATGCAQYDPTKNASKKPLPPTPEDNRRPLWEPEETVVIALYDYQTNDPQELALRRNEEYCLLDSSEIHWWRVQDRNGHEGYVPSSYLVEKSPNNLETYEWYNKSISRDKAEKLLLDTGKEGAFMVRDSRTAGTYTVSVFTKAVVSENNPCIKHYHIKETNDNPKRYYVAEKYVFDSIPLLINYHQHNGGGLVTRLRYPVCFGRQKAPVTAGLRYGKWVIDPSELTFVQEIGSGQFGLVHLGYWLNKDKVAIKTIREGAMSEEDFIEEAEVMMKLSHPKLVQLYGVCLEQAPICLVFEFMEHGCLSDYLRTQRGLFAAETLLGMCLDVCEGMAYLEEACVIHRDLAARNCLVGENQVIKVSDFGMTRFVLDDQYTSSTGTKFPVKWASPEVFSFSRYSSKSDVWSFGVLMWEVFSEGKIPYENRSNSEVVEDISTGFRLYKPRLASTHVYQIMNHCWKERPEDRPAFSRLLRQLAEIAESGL
Particulars: at 0.1 µM.

Molecules are shown by their SMILES.

Insulin receptor-related protein (Homo sapiens), sequence (P14616 27-742 limits assumed): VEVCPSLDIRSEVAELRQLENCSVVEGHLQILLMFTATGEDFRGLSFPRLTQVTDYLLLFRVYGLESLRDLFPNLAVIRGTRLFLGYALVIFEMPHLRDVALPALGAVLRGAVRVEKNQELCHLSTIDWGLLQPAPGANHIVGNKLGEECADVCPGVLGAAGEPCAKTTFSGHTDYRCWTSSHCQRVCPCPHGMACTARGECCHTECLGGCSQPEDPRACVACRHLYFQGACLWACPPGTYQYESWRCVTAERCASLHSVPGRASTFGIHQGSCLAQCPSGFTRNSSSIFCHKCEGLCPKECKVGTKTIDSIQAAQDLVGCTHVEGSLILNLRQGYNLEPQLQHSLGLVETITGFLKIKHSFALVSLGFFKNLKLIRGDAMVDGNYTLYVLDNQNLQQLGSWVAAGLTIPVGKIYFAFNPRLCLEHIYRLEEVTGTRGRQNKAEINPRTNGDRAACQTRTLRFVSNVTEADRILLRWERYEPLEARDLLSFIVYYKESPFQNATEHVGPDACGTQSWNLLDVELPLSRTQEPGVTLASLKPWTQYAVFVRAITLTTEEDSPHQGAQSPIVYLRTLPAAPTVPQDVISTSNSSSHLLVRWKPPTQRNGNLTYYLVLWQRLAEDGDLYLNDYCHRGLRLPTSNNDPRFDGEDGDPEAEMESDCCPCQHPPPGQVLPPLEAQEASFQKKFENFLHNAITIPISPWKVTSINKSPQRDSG
Insulin receptor-related protein (Homo sapiens), sequence (P14616 747-1297 limits assumed): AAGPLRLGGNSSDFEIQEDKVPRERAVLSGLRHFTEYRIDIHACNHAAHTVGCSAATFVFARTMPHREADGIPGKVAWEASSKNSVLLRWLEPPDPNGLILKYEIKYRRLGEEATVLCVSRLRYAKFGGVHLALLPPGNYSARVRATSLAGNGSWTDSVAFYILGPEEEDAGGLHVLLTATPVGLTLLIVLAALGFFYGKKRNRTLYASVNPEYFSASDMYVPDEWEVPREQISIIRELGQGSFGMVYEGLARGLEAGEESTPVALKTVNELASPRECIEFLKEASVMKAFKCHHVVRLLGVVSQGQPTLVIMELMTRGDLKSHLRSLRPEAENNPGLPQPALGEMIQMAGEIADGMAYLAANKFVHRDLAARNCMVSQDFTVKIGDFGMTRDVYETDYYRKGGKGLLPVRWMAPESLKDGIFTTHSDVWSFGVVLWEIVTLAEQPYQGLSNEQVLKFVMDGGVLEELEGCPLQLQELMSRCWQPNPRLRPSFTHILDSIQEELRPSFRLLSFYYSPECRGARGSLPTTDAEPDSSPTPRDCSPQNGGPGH
Insulin receptor (Homo sapiens), sequence (P06213 28-758 limits assumed): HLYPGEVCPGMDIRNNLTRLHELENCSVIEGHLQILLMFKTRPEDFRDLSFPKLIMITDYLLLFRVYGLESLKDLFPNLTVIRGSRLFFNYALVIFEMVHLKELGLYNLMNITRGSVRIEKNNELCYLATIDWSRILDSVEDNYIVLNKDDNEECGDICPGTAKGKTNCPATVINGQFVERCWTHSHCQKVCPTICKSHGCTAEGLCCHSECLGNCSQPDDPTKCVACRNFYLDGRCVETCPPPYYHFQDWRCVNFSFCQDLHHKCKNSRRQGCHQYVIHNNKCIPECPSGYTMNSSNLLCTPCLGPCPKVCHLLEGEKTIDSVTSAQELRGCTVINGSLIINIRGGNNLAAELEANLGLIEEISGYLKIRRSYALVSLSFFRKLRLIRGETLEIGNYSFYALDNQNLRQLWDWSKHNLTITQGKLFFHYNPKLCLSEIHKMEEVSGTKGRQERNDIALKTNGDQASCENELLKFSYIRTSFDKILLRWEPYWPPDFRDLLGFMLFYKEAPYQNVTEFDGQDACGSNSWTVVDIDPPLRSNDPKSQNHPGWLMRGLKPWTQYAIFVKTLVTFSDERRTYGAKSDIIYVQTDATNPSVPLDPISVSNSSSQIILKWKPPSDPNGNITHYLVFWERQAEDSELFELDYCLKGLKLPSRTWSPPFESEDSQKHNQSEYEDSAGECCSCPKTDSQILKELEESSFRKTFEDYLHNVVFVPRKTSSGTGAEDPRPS
Insulin receptor (Homo sapiens), sequence (P06213 763-1382 limits assumed): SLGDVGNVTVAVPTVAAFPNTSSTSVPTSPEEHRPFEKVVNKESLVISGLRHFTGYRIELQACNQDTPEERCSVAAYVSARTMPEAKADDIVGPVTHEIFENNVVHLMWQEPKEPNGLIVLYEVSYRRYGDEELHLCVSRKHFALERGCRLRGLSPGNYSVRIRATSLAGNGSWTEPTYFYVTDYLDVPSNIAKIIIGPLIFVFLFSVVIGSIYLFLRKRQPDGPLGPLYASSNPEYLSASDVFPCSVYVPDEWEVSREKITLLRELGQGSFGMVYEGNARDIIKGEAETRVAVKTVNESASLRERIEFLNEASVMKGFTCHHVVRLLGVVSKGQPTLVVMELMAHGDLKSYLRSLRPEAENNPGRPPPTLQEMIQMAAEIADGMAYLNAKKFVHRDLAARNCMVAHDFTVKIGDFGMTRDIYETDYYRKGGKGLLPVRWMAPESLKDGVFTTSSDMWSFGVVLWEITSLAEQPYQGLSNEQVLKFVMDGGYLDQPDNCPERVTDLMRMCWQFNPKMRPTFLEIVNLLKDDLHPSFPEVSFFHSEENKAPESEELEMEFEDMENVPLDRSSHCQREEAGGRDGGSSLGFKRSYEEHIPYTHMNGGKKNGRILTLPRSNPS
Tyrosine-protein kinase HCK (Homo sapiens), sequence (P08631 2-526 limits assumed): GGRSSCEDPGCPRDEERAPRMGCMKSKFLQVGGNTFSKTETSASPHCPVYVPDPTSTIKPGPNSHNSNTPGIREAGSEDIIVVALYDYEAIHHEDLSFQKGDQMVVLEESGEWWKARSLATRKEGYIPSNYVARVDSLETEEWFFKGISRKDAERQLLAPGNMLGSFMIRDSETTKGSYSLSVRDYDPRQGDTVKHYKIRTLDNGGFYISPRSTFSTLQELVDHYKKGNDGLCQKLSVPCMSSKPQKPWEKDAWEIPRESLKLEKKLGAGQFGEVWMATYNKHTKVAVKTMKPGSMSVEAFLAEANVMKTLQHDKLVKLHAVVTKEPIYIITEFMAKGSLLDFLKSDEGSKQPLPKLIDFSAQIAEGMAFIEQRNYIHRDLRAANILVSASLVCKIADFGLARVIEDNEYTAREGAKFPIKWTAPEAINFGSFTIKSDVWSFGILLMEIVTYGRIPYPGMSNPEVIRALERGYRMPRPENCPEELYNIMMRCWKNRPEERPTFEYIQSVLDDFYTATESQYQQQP
Tyrosine-protein kinase Fyn (Homo sapiens), sequence (P06241 2-537 limits assumed): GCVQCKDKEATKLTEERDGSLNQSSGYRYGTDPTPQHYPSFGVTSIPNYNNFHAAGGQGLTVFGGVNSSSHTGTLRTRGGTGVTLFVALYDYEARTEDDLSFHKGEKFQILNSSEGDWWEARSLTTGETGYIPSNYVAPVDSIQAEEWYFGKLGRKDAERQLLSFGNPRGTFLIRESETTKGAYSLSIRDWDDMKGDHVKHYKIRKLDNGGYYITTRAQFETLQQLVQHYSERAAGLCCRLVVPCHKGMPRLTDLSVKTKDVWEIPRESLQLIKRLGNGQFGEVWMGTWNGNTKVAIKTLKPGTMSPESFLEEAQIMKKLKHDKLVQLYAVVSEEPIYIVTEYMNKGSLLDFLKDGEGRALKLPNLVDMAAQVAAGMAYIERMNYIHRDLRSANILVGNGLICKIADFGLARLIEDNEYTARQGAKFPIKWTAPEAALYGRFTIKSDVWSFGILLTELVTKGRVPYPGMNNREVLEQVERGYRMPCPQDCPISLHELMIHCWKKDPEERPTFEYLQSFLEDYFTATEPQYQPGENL

In general, inhibition refers to the change of the read-out against control, counted positive when it falls. As to `Cc1cc(-c2ccccn2)cc(C)c1/C=C/c1cncc(-c2nn[nH]n2)c1`, the inhibition in [1] is 9.92%; in [2], 7.16%; in experiment [3], 17.3%; in [4], 16.5%; in [5] it was 10.9%; in experiment [6], 5.7%. Further, the inhibition in experiment [7] stood at 5.57%; in [8], 0.66%; in experiment [9] it was 2.24%; in experiment [10], 0.82%.
`CN(c1ccc(NC(=O)Nc2ccc(OC(F)(F)F)cc2)cc1)c1ccnc(Nc2cccc(S(N)(=O)=O)c2)n1`: the inhibition in experiment [1] is 53.5%; in experiment [2], 25.2%; in [3], 77.3%; in experiment [4], -1.04%; in [5] it was 0.46%; in experiment [6], 1.9%. For the same compound, the inhibition in [7] came to 2.39%; in experiment [8] it was 0.67%; in [9], 3.26%; in [10], 10.6%.
As for `N#Cc1cccc(Nc2nccc(-c3cnn4ncccc34)n2)c1`, the inhibition was 39.2% in experiment [1]; 7.16% in experiment [2]; 35.9% in [3]; 8.04% in [4]; 38.2% in experiment [5]; 9.03% in experiment [6]. Besides, the inhibition in experiment [7] came out at 40.9%; in [8], 3.98%; in experiment [9] it was 10.8%; in experiment [10] it was 2.91%.
Regarding `C[C@@H](Oc1cc(-n2cnc3ccc(OC[C@@H](O)CO)cc32)sc1C(N)=O)c1ccccc1Cl`, the inhibition is 5.15% in experiment [1]; -0.15% in [2]; 6.39% in experiment [3]; -1.52% in experiment [4]; -0.34% in experiment [5]; 0.87% in [6]. The inhibition was 0.26% in experiment [7], -2.17% in experiment [8], -2.11% in experiment [9] and 0.28% in [10].
Take `FC(F)(F)c1ccc(-c2nn3ncccc3c2-c2ccnc(Nc3ccc4c(c3)OCCO4)n2)cc1`: the inhibition in experiment [1] was 21.2%; in [2], 0.59%; in experiment [3] it was 15.1%; in [4], -3.01%; in [5] it was -2.92%; in [6], 0.23%. Further, the inhibition was 0.63% in experiment [7], -0.78% in [8], 0.97% in experiment [9] and 5.77% in experiment [10].
`COc1cccc(-n2ncc3c(N/N=C/c4ccc(S(C)(=O)=O)cc4)ncnc32)c1`: the inhibition in [1] was 69.8%; in experiment [2] it was 17%; in experiment [3], 55.7%; in experiment [4], -6.32%; in experiment [5], -5.27%; in [6], 2.59%. For the same compound, the inhibition in [7] is 1.06%; in experiment [8], 0.2%; in experiment [9], 0.63%; in experiment [10], -2.33%.
`OCc1ccc(-c2nc(-c3ccccn3)c(-c3ccc4c(c3)OCO4)[nH]2)cc1`: the inhibition in experiment [1] was found to be 5.01%; in experiment [2] it was 9.2%; in [3] it was 9.7%; in experiment [4], 1.56%; in [5], 4.7%; in experiment [6] it was 3.33%. The inhibition in [7] amounted to 2.79%; in [8], 4.43%; in experiment [9], 1.6%; in [10], 1.59%.
For `CC(C)c1ccc(Nc2nccc(-c3cnn4ncccc34)n2)cc1`, the inhibition came out at 6.49% in experiment [1]; 4% in [2]; 8.83% in [3]; 11.8% in experiment [4]; 53.1% in experiment [5]; 10.2% in experiment [6]. The inhibition in [7] worked out at 48.2%; in [8], 2.81%; in experiment [9], 8.71%; in [10] it was 0.75%.
`NS(=O)(=O)c1cccc(-c2cc3ccncc3cc2OCc2ccccc2)c1`: the inhibition worked out at 4.87% in experiment [1]; 7.87% in [2]; 11.1% in experiment [3]; 9.68% in experiment [4]; 10.4% in experiment [5]; 2.6% in experiment [6]. Besides, the inhibition in experiment [7] worked out at 4.4%; in experiment [8] it was 2.82%; in experiment [9], 1.54%; in experiment [10] it was 1.77%.
Consider `COc1cc2ncn(-c3cc(OCc4ccccc4S(C)(=O)=O)c(C#N)s3)c2cc1OC`, for which the inhibition in [1] worked out at 76.8%; in experiment [2] it was 16.2%; in experiment [3], 61.8%; in [4] it was 4.3%; in [5] it was 5.83%; in experiment [6] it was 5.14%. Also, the inhibition in experiment [7] is 5.1%; in experiment [8] it was 3.69%; in experiment [9] it was 3.13%; in experiment [10], 2.84%.
For the compound `CCS(=O)(=O)c1ccc(OC)c(Nc2nccc(N(C)c3ccc4c(C)n[nH]c4c3)n2)c1`, the inhibition in experiment [1] came to 65%; in experiment [2], 39.5%; in experiment [3], 72.1%; in experiment [4] it was 12.5%; in experiment [5] it was 12.5%; in [6], 3.36%. Besides, the inhibition in [7] was 4.35%; in experiment [8] it was 1.12%; in experiment [9], 4.55%; in experiment [10], 0.31%.
On to `c1ccc(Nc2ncc(-c3ccccc3)o2)cc1`, for which the inhibition in experiment [1] is 15.1%; in experiment [2], 6.83%; in experiment [3], 13.3%; in [4] it was 7.16%; in experiment [5], 5.2%; in experiment [6], 4.8%. For the same compound, the inhibition in experiment [7] stood at 6.98%; in [8] it was 2.31%; in experiment [9], 2.61%; in [10], 0.38%.
For the compound `Cc1ccc2c(c1)/C(=N/Nc1ccc(S(N)(=O)=O)cc1)C(=O)N2`, the inhibition in [1] was 0.85%; in experiment [2], 1.4%; in [3], 6.19%; in experiment [4], -1.37%; in experiment [5] it was -2.24%; in experiment [6] it was -0.03%. Further, the inhibition in experiment [7] was 1.98%; in experiment [8], -1.32%; in experiment [9] it was -0.18%; in experiment [10], 0.66%.
Turning to `Cc1ccc(Nc2ccnc(Nc3cccc(C(N)=O)c3)n2)cc1O`, the inhibition in experiment [1] was 89.4%; in experiment [2] it was 58.8%; in experiment [3] it was 83.5%; in experiment [4], -3.28%; in experiment [5], 17.2%; in [6], 3.53%. Besides, the inhibition was 13.7% in [7], 2.88% in [8], 3.49% in experiment [9] and -2.42% in experiment [10].
